# Experimental data as given in publication PMC5540273 (PLoS ONE, 2017).
# Read-outs that look alike come from different tables or passages of the source.
# Key:
# Conditions in all cases: n = 1
# [1] = system: MKNK1
# [2] = system: MKNK2
# [3] = system: T1, MLCK
# T1 construct: gene MYLK3
# [4] = system: T2, MLK1
# T2 construct: gene MAP3K9
# [5] = system: MLK2
# [6] = system: MLK3
# [7] = system: MRCKA
# [8] = system: T3, MRCKB
# T3 construct: gene CDC42BPB
# [9] = system: MST1R
# [10] = system: T4, MST1
# T4 construct: gene STK4
# [11] = concentration: 1 μM, replicates: in singlicate
# 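Note: KINOMEscan kinase panel screen.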
SMILES,"%Inh [1, 11] [%]","%Inh [2, 11] [%]","%Inh [3, 11] [%]","%Inh [4, 11] [%]","%Inh [5, 11] [%]","%Inh [6, 11] [%]","%Inh [7, 11] [%]","%Inh [8, 11] [%]","%Inh [9, 11] [%]","%Inh [10, 11] [%]",%Inh ([1]; 1 µM) [%],%Inh ([2]; 1 µM) [%],%Inh ([3]; 1 µM) [%],%Inh ([4]; 1 µM) [%],%Inh ([5]; 1 µM) [%],%Inh ([6]; 1 µM) [%],%Inh ([7]; 1 µM) [%],%Inh ([8]; 1 µM) [%],%Inh ([9]; 1 µM) [%],%Inh ([10]; 1 µM) [%]
Cc1nnc(-c2ccc3occ(-c4ccc(S(C)=O)cc4)c3c2)[nH]1 (centres unmarked),9,49,8,6,3,4,1,0,0,0,–,–,–,–,–,–,–,–,–,–
Cc1ccc(NC(=O)Nc2cccc(C(F)(F)F)c2)cc1 [GSK955403],–,–,–,–,–,–,–,–,–,–,0,30,0,0,13,6,0,0,0,0
Cc1cc(N2Cc3ccccc3C2)nc(Nc2ccc(S(=O)(=O)N3CCOCC3)cc2)n1.Cl [GSK1669917],0,0,0,0,0,15,1,0,0,0,–,–,–,–,–,–,–,–,–,–
Cl.O=C(Nc1cccc(-c2nn3ncccc3c2-c2ccnc(Nc3cccnc3)n2)c1)c1c(F)cccc1F [GSK312879],0,30,0,0,31,1,1,8,26,17,–,–,–,–,–,–,–,–,–,–
Cc1cc(-c2ccc3c(c2)CC[C@@H](N[C@@H](C)c2ccccc2)C3)cnc1N.Cl [GW412617],13,3,0,0,15,32,0,4,38,1,–,–,–,–,–,–,–,–,–,–
CCCc1ccc(S(=O)(=O)NC2CCN(c3ccnc(Nc4ccc(F)cc4)n3)C2)cc1 (centres unmarked) [GSK1379715],0,8,0,0,0,0,12,0,7,0,–,–,–,–,–,–,–,–,–,–
CC(C)(C)c1ccc(C(=O)Nc2cn3cc(-c4cccnc4)ccc3n2)cc1,0,26,41,12,43,0,9,0,48,33,–,–,–,–,–,–,–,–,–,–
Cc1ccc(C(=O)Nc2ccc(Nc3ccnc4cc(-c5ccccn5)ccc34)cc2O)cc1.Cl [GW440146],0,0,0,0,0,0,18,0,52,10,–,–,–,–,–,–,–,–,–,–
Cn1cncc1-c1ccc2ncnc(Nc3ccc(OCc4ccccc4)cc3)c2c1 [GW320571],24,27,7,8,26,20,8,17,29,14,–,–,–,–,–,–,–,–,–,–
CN1C(=O)C(Nc2ccc(Cl)c(C(=O)O)c2)=C(c2ccc(Cl)cc2)C1=O [SB-404290],0,10,0,0,0,4,13,0,19,12,–,–,–,–,–,–,–,–,–,–
Cl.Oc1ccc(-c2nc(-c3ccccc3)[nH]c2-c2ccncc2)cc1 [SB-428218],0,0,14,0,0,0,43,2,0,10,–,–,–,–,–,–,–,–,–,–
Cn1ccc2ncnc(Oc3cccc(C(=O)Nc4ccccc4)c3)c21,12,11,13,0,6,12,1,15,11,0,–,–,–,–,–,–,–,–,–,–
Nc1nc(-c2nccs2)c(-c2ccnc3ccccc23)s1 [GW693542],11,6,0,6,0,0,12,0,33,2,–,–,–,–,–,–,–,–,–,–
COc1ccc(C2=C(Nc3cccc(C(=O)O)c3)C(=O)NC2=O)cc1 [SB-390765],0,43,27,0,0,27,0,8,24,0,–,–,–,–,–,–,–,–,–,–
O=C(Nc1n[nH]c2nc(-c3nccs3)c(Br)cc12)C1CCCC1 [SB-742609],31,31,39,9,12,0,0,0,27,3,–,–,–,–,–,–,–,–,–,–
CC(=O)Nc1nc2cnc(Nc3cc(NC(=O)c4cccc(CCC#N)c4)ccc3C)nc2s1,3,0,0,2,15,13,0,0,21,5,–,–,–,–,–,–,–,–,–,–
Fc1cc(Cl)ccc1Nc1ccnc2cc(-c3ccc(CN4CCCCC4)o3)ccc12 [GW560116],0,11,0,0,0,0,6,3,16,0,–,–,–,–,–,–,–,–,–,–
